Measured values: PubChem BioAssay (NCATS)
Inconclusive results are not listed. A call without a number means that no potency is given here. Unmarked numbers belong to inactive results. Active and inactive are the calls of the source. Unless noted, calls come from the whole dose curve; as a rule, active = well fitted inhibition curve with a large enough effect; inconclusive = small, poorly fitted or top-dose-only effect; inactive = flat fitted curve, though single readings scatter.

Experiments:
[1] = target: Atrial natriuretic peptide receptor 1 (Homo sapiens) (UniProt P16066); assay: Natriuretic polypeptide receptor (hNpr1) antagonism - Pilot CMLD screen (AID 1347052; calls by dose curve;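 note: HEK293 cells with hNpr1 stimulated by hNppA peptide at 0.1 nM; cGMP level read as GloSensor luciferase luminescence after agonist stimulation; series mostly up to about 9.2 µM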)
[2] = P-glycoprotein substrates identified in KB-8-5-11 adenocarcinoma cell line, qHTS therapeutic library screen (AID 1346987); note: series mostly up to about 44 µM; nearly all actives have a fitted effect of over 65% in size
Outline: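 Human cervical adenocarcinoma KB-8-5-11 cells, selected in colchicine to over-express P-gp and assayed without it, were exposed for 72 h to titrated compounds. An ATP-based luminescent viability signal gave AC50.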

[3] = target: Glutathione peroxidase 1 (Homo sapiens) (UniProt P07203); assay: Primary qHTS Assay for Inhibitors of Recombinant Selenoprotein Glutathione Peroxidase 1 (GPX1) (AID 1845191); note: nearly all actives have a fitted effect of over 65% in size
Outline: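 GPX1 10 nM, GR 100 nM, GSH 1 mM, NADPH 0.5 mM, CHP 0.5 mM (final). 30-min cpd preincubation, RT. Ex340/Em450 read t=0, t=15 min.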

Atrial natriuretic peptide receptor 1 (Homo sapiens), sequence (P16066 whole entry, looked up): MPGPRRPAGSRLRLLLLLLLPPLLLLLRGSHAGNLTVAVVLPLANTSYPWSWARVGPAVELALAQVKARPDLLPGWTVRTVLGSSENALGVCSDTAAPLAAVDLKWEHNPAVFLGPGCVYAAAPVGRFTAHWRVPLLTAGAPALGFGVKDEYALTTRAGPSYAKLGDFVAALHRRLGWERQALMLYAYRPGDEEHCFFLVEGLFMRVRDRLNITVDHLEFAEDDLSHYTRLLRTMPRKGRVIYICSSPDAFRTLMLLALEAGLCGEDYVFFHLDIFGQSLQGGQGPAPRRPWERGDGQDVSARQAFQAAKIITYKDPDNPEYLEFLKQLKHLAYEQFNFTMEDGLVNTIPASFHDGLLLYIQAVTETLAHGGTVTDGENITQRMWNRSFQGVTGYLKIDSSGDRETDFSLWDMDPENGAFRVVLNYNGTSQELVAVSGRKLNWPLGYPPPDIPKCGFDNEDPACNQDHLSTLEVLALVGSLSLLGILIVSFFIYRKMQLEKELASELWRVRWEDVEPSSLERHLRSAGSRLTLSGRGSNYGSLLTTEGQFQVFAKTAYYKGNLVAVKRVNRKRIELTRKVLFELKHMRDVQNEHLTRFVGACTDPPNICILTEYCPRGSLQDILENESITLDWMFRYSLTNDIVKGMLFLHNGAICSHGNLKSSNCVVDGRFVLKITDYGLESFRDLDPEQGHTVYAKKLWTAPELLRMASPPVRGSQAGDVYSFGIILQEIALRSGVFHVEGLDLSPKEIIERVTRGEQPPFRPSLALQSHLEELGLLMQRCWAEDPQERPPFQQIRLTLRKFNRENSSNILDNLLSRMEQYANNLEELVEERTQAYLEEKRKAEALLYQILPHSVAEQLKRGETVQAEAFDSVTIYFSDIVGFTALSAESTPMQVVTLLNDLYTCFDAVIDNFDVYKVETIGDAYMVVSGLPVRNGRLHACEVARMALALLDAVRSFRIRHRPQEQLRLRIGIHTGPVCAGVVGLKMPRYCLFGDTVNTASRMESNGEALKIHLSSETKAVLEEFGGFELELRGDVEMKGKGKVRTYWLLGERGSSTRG
Glutathione peroxidase 1 (Homo sapiens), sequence (P07203 whole entry, looked up): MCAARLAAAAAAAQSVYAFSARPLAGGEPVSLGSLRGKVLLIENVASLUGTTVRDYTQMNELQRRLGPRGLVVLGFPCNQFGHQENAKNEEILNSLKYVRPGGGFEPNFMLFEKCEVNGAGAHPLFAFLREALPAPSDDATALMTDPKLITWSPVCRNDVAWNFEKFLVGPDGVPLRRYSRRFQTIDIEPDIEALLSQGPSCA

Compound | Potency [1] | Potency [2] | Potency [3]
C=CC[C@@H]1C=C[C@@H](Oc2ccc(OC)cc2)[C@H](CO)O1 | inactive |  | 
CC(C)(C)n1nc(-c2cccc3ccccc23)c2c(N)ncnc21 |  | inactive | inactive
